Results from article PMC5700166.

Assays:
Assay in all cases: protein-binding microarray (PBM); PBM: ~300 nM protein, 6 mM HEPES pH 7.8, 80 mM KCl, 0.5 mM EDTA, 0.5 mM EGTA, 6% glycerol, 35 ng/ul poly-dIdC, 1% milk, 1 h, room temperature; Ap Aiptasia and Nv Nematostella (sea anemones) / Co Capsaspora / Aq Amphimedon (sponge) / Dm Drosophila / Hu human; RHD is the Rel homology domain; high values mean tight binding
Settings in all cases: dsDNA, one strand shown
[1] = biological target: T1, GST-Ap-NF-kB RHD (Exaiptasia pallida (Aiptasia), UniProt A0A913YAJ5 2-422)
T1 sequence: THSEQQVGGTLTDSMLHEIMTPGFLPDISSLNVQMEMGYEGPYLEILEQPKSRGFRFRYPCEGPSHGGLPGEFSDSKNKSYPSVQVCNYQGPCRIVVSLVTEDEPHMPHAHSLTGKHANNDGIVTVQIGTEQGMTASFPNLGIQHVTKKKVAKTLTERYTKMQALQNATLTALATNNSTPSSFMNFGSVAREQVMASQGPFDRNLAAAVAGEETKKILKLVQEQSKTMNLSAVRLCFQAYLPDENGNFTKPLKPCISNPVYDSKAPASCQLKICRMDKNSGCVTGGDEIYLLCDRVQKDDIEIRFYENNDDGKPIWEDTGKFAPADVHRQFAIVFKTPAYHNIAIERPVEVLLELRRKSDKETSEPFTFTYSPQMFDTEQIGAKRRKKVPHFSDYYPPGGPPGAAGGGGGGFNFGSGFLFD

[2] = biological target: T2, GST-Nv-NF-kB (Cys allele) (Nematostella vectensis, UniProt E5G601 2-411)
T2 sequence: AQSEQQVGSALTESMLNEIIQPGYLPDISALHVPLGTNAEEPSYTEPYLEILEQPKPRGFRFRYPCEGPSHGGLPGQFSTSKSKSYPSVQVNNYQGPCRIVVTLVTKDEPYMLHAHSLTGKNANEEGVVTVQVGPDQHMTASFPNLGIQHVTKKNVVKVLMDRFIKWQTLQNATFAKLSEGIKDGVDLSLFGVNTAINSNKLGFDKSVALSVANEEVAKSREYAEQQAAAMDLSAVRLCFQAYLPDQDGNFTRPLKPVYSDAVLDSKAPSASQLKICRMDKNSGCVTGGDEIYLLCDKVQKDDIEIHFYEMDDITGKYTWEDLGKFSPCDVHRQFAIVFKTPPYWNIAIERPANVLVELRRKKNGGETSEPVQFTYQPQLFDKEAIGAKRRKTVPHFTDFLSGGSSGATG

[3] = biological target: T3, GST-Co-NF-kB (Capsaspora owczarzaki, UniProt F1ARL5 200-546)
T3 sequence: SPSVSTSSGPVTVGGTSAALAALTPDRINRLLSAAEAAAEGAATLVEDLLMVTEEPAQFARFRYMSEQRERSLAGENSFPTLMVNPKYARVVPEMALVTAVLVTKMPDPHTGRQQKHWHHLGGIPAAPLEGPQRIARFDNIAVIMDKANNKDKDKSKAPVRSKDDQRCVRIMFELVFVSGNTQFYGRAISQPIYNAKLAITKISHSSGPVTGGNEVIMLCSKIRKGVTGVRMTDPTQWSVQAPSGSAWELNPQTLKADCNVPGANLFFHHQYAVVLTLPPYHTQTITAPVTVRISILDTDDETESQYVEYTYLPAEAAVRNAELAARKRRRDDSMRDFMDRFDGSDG

[4] = biological target: T4, GST-Dm-Relish (Drosophila melanogaster, UniProt Q94527 99-473)
T4 sequence: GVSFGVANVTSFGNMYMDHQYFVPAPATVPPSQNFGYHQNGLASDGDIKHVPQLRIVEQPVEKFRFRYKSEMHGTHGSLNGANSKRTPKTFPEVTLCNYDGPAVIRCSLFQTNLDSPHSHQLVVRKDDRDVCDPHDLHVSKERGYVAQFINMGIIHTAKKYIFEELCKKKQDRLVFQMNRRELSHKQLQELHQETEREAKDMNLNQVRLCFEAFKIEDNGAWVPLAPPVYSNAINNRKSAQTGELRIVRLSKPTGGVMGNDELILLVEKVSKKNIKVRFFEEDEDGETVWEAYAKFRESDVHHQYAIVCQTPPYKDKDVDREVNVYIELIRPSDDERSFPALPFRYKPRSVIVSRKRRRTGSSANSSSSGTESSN

[5] = biological target: T5, GST-Aq-NF-kB (Amphimedon queenslandica, UniProt A9Y5G7 2-389)
T5 sequence: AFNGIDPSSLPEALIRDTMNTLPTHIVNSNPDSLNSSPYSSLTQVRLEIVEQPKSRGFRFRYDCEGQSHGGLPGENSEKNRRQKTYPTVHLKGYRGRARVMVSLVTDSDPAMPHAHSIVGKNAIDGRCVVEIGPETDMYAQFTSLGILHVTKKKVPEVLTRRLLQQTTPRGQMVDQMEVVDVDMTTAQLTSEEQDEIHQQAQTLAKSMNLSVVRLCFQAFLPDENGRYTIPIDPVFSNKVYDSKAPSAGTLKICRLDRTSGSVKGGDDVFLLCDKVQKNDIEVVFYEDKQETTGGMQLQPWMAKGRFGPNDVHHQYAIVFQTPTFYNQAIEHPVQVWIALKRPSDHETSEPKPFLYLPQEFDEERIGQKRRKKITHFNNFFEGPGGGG

Row | Sequence | binding signal [1] [z-score] | binding signal [2] [z-score] | binding signal [3] [z-score] | binding signal [4] [z-score] | binding signal [5] [z-score]
1 | CCGATTAACATCAGGGAACGCCCTGATGTTAATCGGGTCTTGATTCGCTTGACGCTGCTG | 2.68 | 2.74 | 1.21 | 4.32 | 5.25
2 | CCGATTAACATCACTGTTTTCCCTGATGTTAATCGGGTCTTGATTCGCTTGACGCTGCTG | 2.63 | 4.15 | 4.9 | 1.62 | 3.31
3 | CCGATTAACATCAAAATCTTCCCTGATGTTAATCGGGTCTTGATTCGCTTGACGCTGCTG | 5.74 | 5.94 | 4.16 | 1.48 | 5.28
4 | CCGATTAACATCAGGAATACCCCTGATGTTAATCGGGTCTTGATTCGCTTGACGCTGCTG | 6.59 | 6.44 | 4.14 | 6.46 | 6.92
5 | CCGATTAACATCAGGGAAACTCATGATGTTAATCGGGTCTTGATTCGCTTGACGCTGCTG | 3.29 | 4.53 | 3.68 | 1.31 | 4.27
6 | CCGATTAACATCAGGGAAAGAACTGATGTTAATCGGGTCTTGATTCGCTTGACGCTGCTG | 1.89 | 3.99 | 2.55 | 6.83 | 4.9
7 | CCGATTAACATCACGTAAACCCCTGATGTTAATCGGGTCTTGATTCGCTTGACGCTGCTG | 3.55 | 2.68 | 1.08 | 6.43 | 3.41
8 | CCGATTAACATCAGGCACTCCCCTGATGTTAATCGGGTCTTGATTCGCTTGACGCTGCTG | 4.75 | 3.18 | 2.45 | 3.63 | 4.71
9 | CCGATTAACATCAGGGGGGGTGATGATGTTAATCGGGTCTTGATTCGCTTGACGCTGCTG | 3.51 | 4.08 | 4.48 | 4.26 | 4.36
10 | CCGATTAACATCAGGGTAAAACCTGATGTTAATCGGGTCTTGATTCGCTTGACGCTGCTG | 1.98 | 3.16 | 1.9 | 3.45 | 6.02
11 | CCGATTAACATCAGGGGCGGGAATGATGTTAATCGGGTCTTGATTCGCTTGACGCTGCTG | 2.87 | 3.85 | 3.85 | 2.49 | 4.18
12 | CCGATTAACATCAGGAGATTCCCTGATGTTAATCGGGTCTTGATTCGCTTGACGCTGCTG | 3.76 | 5.47 | 2.78 | 4.79 | 7.56
13 | CCGATTAACATCACTAAAATCCCTGATGTTAATCGGGTCTTGATTCGCTTGACGCTGCTG | 3.37 | 3.38 | 1.18 | 5.48 | 3.65
14 | CCGATTAACATCAAACACTCCCCTGATGTTAATCGGGTCTTGATTCGCTTGACGCTGCTG | 4.43 | 3.84 | 3.52 | 1.65 | 4.61
15 | CCGATTAACATCAAACAACCCCCTGATGTTAATCGGGTCTTGATTCGCTTGACGCTGCTG | 5.66 | 4.5 | 2.66 | 5.24 | 5.17
16 | CCGATTAACATCAGGATGTTCCCTGATGTTAATCGGGTCTTGATTCGCTTGACGCTGCTG | 2.3 | 1.77 | 1.42 | 1.99 | 4.33
17 | CCGATTAACATCAAAGTGTCCCCTGATGTTAATCGGGTCTTGATTCGCTTGACGCTGCTG | 5.38 | 4.57 | 5.15 | 1.98 | 4.15
18 | CCGATTAACATCAAGCATCCCCCTGATGTTAATCGGGTCTTGATTCGCTTGACGCTGCTG | 4.92 | 5.03 | 4.28 | 3.89 | 4.87
19 | CCGATTAACATCAGGGGTTCACCTGATGTTAATCGGGTCTTGATTCGCTTGACGCTGCTG | 3.84 | 2.71 | 1.45 | 8.89 | 4.82
20 | CCGATTAACATCAACTCCCCCCATGATGTTAATCGGGTCTTGATTCGCTTGACGCTGCTG | 5.39 | 4.1 | 6.49 | 4.31 | 4.72
21 | CCGATTAACATCAGGCCCCCCCCTGATGTTAATCGGGTCTTGATTCGCTTGACGCTGCTG | 5.7 | 4.06 | 3.96 | 6.13 | 5.74
22 | CCGATTAACATCAATATAGTCCCTGATGTTAATCGGGTCTTGATTCGCTTGACGCTGCTG | 5.51 | 4.77 | 1.15 | 1.16 | 3.69
23 | CCGATTAACATCAGGGGAAGGACTGATGTTAATCGGGTCTTGATTCGCTTGACGCTGCTG | 4.32 | 4.53 | 4.12 | 8.23 | 5.22
24 | CCGATTAACATCACAAAACTCCCTGATGTTAATCGGGTCTTGATTCGCTTGACGCTGCTG | 4.94 | 6.58 | 2.13 | 5.41 | 6.32
25 | CCGATTAACATCAAACTTTCCCATGATGTTAATCGGGTCTTGATTCGCTTGACGCTGCTG | 3.24 | 4.83 | 4.07 | 1.39 | 5.27
26 | CCGATTAACATCACAAACTTCCCTGATGTTAATCGGGTCTTGATTCGCTTGACGCTGCTG | 3.81 | 4.26 | 2.51 | 3.48 | 4.68
27 | CCGATTAACATCACAGGGAAAAATGATGTTAATCGGGTCTTGATTCGCTTGACGCTGCTG | 2.81 | 4.49 | 5.03 | 1.6 | 3.9
28 | CCGATTAACATCAAACAAACCCCTGATGTTAATCGGGTCTTGATTCGCTTGACGCTGCTG | 4.35 | 3.42 | 1.74 | 3.06 | 3.95
